# Source: paper PMC7862700, “An all-to-all approach to the identification of sequence-specific readers for epigenetic DNA modifications on cytosine”
# Columns and labels:
# Experiment in all cases: DAPPL (digital affinity profiling via proximity ligation, sequencing); 10 mM Tris-HCl pH 7.5, 50 mM NaCl, 1 mM DTT, 4% glycerol, room temperature, 30 min; GST-TFs on glutathione beads, 16-mer random dsDNA library, 0.1% formaldehyde crosslink after washing; high values mean tight binding
# [1] = molecular target: T1, FLI1 (Homo sapiens, UniProt Q01543 1-452); details: protein: recombinant; tags: N-terminal GST; dsDNA, one strand shown
# T1 sequence: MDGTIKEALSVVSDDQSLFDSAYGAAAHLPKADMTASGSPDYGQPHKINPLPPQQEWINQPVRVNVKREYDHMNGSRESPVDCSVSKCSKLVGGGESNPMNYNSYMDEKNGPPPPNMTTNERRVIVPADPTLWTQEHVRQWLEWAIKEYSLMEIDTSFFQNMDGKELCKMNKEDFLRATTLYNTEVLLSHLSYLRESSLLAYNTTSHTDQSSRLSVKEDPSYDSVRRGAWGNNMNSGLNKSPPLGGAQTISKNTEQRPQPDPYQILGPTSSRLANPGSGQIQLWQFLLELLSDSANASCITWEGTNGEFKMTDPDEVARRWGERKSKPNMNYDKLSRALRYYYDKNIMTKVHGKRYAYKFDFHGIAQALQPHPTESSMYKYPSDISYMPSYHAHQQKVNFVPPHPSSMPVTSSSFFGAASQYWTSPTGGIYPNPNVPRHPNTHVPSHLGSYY
# Method in brief: (§1)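 A tag-only sample was pooled with DNA-barcoded human transcription factors that had been expressed in yeast as GST fusions and captured on glutathione beads. The pools were incubated for 30 min at room temperature with 200 nmole of a random double-stranded 16-mer DNA library in Tris/NaCl/DTT/glycerol buffer, then washed, crosslinked with 0.1% formaldehyde, proximity-ligated (BsaI/T4 ligase, 1 h, 37 °C), PCR-amplified and sequenced on an Illumina NextSeq500. Binding signal is each hexamer's read frequency for a factor divided by its frequency for the tag-only sample.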
# [2] = molecular target: T2, ELK1 (Homo sapiens, UniProt P19419 1-428); details: protein: recombinant; tags: N-terminal GST; dsDNA, one strand shown
# T2 sequence: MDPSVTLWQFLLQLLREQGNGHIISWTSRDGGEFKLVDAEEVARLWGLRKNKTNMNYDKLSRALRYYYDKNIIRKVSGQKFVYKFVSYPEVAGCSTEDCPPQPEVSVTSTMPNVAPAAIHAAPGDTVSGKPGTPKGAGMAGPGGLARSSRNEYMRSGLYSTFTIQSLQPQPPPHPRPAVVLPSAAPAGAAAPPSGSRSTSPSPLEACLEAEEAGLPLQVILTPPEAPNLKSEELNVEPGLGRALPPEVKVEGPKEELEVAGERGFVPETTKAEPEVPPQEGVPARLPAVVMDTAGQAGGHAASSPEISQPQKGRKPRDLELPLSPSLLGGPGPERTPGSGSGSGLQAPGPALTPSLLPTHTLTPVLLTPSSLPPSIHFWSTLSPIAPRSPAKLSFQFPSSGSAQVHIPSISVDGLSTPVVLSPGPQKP
# Method in brief: as §1
# [3] = molecular target: T3, ERG (Homo sapiens, UniProt P11308 1-479); details: protein: recombinant; tags: N-terminal GST; dsDNA, one strand shown
# T3 sequence: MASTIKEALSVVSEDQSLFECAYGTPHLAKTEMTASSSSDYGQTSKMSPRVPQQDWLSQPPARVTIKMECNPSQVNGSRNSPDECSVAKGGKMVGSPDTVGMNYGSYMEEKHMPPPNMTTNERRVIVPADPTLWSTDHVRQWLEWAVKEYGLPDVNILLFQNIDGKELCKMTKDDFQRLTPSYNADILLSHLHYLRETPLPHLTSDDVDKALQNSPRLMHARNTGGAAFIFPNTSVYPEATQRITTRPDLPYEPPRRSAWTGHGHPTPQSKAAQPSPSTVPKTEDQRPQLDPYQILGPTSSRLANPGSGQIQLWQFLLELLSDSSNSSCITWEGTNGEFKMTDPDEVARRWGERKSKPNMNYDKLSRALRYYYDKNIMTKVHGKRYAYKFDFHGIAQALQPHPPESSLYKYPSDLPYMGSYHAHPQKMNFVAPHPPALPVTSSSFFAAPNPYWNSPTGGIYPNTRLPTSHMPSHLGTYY
# Method in brief: as §1
# [4] = molecular target: ELF1 (Homo sapiens, UniProt P32519 1-619); details: protein: recombinant; tags: N-terminal GST; dsDNA, one strand shown
# Sequence of ELF1 (P32519 whole entry): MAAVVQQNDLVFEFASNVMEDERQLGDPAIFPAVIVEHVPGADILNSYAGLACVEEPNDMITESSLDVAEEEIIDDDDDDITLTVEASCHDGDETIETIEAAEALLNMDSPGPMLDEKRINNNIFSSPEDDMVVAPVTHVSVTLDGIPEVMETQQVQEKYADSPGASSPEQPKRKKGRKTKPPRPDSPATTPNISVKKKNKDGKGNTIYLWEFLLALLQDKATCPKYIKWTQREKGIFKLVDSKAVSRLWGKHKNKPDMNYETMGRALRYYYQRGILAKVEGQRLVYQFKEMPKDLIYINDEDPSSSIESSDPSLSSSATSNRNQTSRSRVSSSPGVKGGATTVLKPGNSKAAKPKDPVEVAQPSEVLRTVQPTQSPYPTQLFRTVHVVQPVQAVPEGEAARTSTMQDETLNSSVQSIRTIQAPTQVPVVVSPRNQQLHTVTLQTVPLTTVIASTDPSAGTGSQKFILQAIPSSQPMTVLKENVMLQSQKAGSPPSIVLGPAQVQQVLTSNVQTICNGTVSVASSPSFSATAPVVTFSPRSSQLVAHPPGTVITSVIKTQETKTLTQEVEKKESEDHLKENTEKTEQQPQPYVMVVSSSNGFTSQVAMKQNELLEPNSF
# Method in brief: as §1
# [5] = molecular target: T4, EHF (Homo sapiens, UniProt Q9NZC4 1-300); details: protein: recombinant; tags: N-terminal GST; dsDNA, one strand shown
# T4 sequence: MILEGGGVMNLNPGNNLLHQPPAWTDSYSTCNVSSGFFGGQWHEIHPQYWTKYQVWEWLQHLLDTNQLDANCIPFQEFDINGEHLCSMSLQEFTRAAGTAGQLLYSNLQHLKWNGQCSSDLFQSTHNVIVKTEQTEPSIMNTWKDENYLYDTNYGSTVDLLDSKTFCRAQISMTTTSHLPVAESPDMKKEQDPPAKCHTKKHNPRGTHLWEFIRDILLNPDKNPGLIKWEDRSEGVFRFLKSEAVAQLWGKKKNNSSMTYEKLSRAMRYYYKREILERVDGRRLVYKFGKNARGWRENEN
# Method in brief: as §1
# [6] = molecular target: ETV5 (Homo sapiens, UniProt P41161 1-510); details: protein: recombinant; tags: N-terminal GST; dsDNA, one strand shown
# Sequence of ETV5 (P41161 whole entry): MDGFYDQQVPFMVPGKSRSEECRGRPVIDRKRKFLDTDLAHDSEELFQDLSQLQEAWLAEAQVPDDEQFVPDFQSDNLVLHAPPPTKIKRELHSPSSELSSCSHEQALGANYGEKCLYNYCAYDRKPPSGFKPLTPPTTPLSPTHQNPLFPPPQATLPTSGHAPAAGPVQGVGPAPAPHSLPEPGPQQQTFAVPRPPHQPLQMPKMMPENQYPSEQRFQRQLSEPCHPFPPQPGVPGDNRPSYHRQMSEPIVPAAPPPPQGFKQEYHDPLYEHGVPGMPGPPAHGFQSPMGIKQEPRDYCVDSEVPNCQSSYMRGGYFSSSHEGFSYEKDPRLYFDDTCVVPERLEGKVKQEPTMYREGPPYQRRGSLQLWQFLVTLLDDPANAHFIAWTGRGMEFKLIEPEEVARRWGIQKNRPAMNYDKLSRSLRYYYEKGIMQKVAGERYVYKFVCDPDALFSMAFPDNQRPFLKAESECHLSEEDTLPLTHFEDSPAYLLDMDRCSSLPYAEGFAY
# Method in brief: as §1
# [7] = molecular target: HSF1 (Homo sapiens, UniProt Q00613 1-529); details: protein: recombinant; tags: N-terminal GST; chain copies: 3; dsDNA, one strand shown
# Sequence of HSF1 (Q00613 whole entry): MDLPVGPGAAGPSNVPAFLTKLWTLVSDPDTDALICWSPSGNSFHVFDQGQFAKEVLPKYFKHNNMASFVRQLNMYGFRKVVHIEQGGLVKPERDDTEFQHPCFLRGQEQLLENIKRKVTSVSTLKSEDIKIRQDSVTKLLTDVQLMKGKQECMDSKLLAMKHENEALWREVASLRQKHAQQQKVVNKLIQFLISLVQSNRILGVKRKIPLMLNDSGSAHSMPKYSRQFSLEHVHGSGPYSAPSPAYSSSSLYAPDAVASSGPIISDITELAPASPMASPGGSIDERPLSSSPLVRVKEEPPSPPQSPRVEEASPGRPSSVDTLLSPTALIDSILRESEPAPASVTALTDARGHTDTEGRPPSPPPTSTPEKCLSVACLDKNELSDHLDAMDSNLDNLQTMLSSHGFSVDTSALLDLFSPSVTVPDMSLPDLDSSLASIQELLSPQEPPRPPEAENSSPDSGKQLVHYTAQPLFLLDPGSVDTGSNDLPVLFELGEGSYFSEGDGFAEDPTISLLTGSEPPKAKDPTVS
# Method in brief: as §1
# [8] = molecular target: ELF4 (Homo sapiens, UniProt Q99607 1-663); details: protein: recombinant; tags: N-terminal GST; dsDNA, one strand shown
# Sequence of ELF4 (Q99607 whole entry): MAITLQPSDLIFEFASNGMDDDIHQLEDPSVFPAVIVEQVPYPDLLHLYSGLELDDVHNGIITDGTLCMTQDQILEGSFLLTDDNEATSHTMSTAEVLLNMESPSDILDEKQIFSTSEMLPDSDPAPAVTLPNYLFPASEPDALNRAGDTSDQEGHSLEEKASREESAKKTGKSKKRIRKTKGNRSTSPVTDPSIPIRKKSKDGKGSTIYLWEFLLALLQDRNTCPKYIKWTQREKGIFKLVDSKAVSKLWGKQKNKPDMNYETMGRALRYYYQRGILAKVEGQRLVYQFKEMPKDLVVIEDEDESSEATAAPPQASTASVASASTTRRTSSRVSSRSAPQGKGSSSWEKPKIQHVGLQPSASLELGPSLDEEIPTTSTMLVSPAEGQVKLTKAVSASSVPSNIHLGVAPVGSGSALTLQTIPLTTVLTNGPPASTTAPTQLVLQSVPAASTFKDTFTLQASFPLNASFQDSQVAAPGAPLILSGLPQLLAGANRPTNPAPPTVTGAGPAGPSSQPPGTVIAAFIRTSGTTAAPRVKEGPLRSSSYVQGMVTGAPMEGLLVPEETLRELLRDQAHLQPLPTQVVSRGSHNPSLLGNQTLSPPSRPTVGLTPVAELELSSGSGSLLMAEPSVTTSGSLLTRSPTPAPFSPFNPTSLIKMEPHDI
# Method in brief: as §1
# [9] = molecular target: T5, ELK4 (Homo sapiens, UniProt P28324-2 1-405); details: protein: recombinant; tags: N-terminal GST; dsDNA, one strand shown
# T5 sequence: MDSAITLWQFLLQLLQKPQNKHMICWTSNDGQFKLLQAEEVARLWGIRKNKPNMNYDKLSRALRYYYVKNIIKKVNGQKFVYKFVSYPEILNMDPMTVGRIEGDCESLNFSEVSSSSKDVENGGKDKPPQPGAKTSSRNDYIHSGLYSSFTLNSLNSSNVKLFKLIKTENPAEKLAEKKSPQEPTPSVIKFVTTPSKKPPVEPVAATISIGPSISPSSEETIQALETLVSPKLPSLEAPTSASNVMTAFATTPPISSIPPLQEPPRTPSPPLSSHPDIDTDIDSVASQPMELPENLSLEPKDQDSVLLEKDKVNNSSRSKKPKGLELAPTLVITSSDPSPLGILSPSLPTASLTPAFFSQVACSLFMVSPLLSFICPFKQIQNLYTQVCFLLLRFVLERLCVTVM
# Method in brief: as §1
# [10] = molecular target: T6, ETV2 (Homo sapiens, UniProt O00321 1-342); details: protein: recombinant; tags: N-terminal GST; dsDNA, one strand shown
# T6 sequence: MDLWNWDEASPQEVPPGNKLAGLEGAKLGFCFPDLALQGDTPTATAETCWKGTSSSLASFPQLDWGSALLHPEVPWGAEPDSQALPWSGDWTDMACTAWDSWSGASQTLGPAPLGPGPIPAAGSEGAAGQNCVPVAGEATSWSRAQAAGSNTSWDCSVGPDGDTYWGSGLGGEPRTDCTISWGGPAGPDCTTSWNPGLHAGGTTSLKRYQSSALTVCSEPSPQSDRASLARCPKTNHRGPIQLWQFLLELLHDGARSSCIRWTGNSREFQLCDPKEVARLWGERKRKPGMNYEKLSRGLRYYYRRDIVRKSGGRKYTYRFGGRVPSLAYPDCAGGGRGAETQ
# Method in brief: as §1
# [11] = molecular target: CRX (Homo sapiens, UniProt O43186 1-299); details: protein: recombinant; tags: N-terminal GST; dsDNA, one strand shown
# Sequence of CRX (O43186 whole entry): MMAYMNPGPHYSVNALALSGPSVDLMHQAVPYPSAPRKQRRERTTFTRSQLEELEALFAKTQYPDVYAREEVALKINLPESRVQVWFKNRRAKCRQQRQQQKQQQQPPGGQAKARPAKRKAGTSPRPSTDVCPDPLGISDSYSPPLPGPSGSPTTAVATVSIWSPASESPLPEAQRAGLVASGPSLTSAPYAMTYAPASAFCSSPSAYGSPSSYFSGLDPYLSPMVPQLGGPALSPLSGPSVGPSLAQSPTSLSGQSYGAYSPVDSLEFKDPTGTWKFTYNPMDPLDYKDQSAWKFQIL
# Method in brief: as §1
# [12] = molecular target: ETV1 (Homo sapiens, UniProt P50549 1-477); details: protein: recombinant; tags: N-terminal GST; dsDNA, one strand shown
# Sequence of ETV1 (P50549 whole entry): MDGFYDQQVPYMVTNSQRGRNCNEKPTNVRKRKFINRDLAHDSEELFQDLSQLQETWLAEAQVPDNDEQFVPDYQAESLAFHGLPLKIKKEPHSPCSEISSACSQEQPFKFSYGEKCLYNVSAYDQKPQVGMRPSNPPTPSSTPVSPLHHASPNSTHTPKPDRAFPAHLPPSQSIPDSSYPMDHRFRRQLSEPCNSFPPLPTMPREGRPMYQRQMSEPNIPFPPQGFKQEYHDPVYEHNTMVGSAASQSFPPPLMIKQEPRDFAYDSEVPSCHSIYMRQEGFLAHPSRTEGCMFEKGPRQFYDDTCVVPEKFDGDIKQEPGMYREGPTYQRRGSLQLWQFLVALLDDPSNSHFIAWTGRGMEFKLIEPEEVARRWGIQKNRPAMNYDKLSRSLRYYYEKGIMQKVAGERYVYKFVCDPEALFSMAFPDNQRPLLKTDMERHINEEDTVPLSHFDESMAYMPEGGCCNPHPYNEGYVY
# Method in brief: as §1
# [13] = molecular target: T7, GABPA (Homo sapiens, UniProt Q06546 1-454); details: protein: recombinant; tags: N-terminal GST; dsDNA, one strand shown
# T7 sequence: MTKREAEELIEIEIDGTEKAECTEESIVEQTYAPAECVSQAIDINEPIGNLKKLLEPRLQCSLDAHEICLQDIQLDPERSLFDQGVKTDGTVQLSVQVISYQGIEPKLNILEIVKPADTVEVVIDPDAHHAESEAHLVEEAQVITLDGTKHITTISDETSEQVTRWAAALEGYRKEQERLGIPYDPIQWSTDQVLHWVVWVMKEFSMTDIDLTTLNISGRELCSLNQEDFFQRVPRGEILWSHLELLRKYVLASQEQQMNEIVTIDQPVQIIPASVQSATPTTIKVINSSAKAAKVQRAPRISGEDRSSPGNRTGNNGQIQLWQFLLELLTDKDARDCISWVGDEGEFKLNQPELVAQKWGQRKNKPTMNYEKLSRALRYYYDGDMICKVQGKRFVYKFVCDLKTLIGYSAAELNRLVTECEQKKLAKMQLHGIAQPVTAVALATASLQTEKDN
# Method in brief: as §1
# [14] = molecular target: SPI1 (Homo sapiens, UniProt P17947 1-270); details: protein: recombinant; tags: N-terminal GST; dsDNA, one strand shown
# Method in brief: as §1
# [15] = molecular target: T8, ELK3 (Homo sapiens, UniProt P41970 1-407); details: protein: recombinant; tags: N-terminal GST; dsDNA, one strand shown
# T8 sequence: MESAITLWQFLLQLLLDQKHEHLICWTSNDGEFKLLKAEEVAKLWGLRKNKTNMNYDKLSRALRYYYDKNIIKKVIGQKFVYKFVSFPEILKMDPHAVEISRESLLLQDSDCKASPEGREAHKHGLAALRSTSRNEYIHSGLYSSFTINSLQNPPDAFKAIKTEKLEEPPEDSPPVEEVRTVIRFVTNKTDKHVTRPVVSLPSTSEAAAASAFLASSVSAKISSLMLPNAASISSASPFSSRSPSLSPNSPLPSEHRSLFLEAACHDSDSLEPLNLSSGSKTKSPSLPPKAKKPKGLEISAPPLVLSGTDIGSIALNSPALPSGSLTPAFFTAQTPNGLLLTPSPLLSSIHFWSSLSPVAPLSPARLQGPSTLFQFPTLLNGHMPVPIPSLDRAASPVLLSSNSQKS
# Method in brief: as §1
# [16] = molecular target: T9, FEV (Homo sapiens, UniProt Q99581 1-238); details: protein: recombinant; tags: N-terminal GST; dsDNA, one strand shown
# T9 sequence: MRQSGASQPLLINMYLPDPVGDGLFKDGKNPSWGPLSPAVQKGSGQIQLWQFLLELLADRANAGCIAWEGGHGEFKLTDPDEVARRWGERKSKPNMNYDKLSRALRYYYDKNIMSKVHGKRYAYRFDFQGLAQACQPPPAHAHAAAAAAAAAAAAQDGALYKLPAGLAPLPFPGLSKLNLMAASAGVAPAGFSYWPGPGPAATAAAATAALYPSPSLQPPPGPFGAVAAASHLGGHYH
# Method in brief: as §1
Sequence,binding signal [1],binding signal [2],binding signal [3],binding signal [4],binding signal [5],binding signal [6],binding signal [7],binding signal [8],binding signal [9],binding signal [10],binding signal [11],binding signal [12],binding signal [13],binding signal [14],binding signal [15],binding signal [16]
ACAGAT,"1.02 fold enrichment (6-mer frequency, TF over GST control)","1.1 fold enrichment (6-mer frequency, TF over GST control)","1.07 fold enrichment (6-mer frequency, TF over GST control)","1.02 fold enrichment (6-mer frequency, TF over GST control)","1.03 fold enrichment (6-mer frequency, TF over GST control)","1 fold enrichment (6-mer frequency, TF over GST control)","1.1 fold enrichment (6-mer frequency, TF over GST control)","1.05 fold enrichment (6-mer frequency, TF over GST control)","1.04 fold enrichment (6-mer frequency, TF over GST control)","1.05 fold enrichment (6-mer frequency, TF over GST control)","1.27 fold enrichment (6-mer frequency, TF over GST control)","1.05 fold enrichment (6-mer frequency, TF over GST control)",–,–,–,–
TTGCGC,"1.23 fold enrichment (6-mer frequency, TF over GST control)","1.17 fold enrichment (6-mer frequency, TF over GST control)","1.02 fold enrichment (6-mer frequency, TF over GST control)","1.1 fold enrichment (6-mer frequency, TF over GST control)","1.12 fold enrichment (6-mer frequency, TF over GST control)","1.11 fold enrichment (6-mer frequency, TF over GST control)","1.05 fold enrichment (6-mer frequency, TF over GST control)","1.06 fold enrichment (6-mer frequency, TF over GST control)",–,"1.11 fold enrichment (6-mer frequency, TF over GST control)","1.05 fold enrichment (6-mer frequency, TF over GST control)","1.16 fold enrichment (6-mer frequency, TF over GST control)","1.1 fold enrichment (6-mer frequency, TF over GST control)","1.06 fold enrichment (6-mer frequency, TF over GST control)","1.04 fold enrichment (6-mer frequency, TF over GST control)","1.05 fold enrichment (6-mer frequency, TF over GST control)"
